# Data from the OligoGym collection.
# Target: LEKR1
# Assay: pooled miR-30 sensor sort-seq; sequence = guide strand
# Conditions: shRNA
# Note: reference of the scale not given here.
row,Sequence,sensor-assay potency score (higher = more potent)
1,TATACTTTTGGATTACATCTTG,-0.0779
2,TTCTCTACGCACTGTCTCCTGA,-0.0391
3,TTTAAGAGTGGTCACTTCCTGC,-0.157

# Target: LENG8
# Assay: as above
# Conditions: shRNA
row,Sequence,sensor-assay potency score (higher = more potent)
1,TTCTTCAGCTCTCGCTCCGGGT,-0.923
2,TTCATGGTCACCCTTCTCCAAG,-1.23
3,TCCACCGTGAACTCGGTGCGGA,-1.28
4,TGTACTGAGAAGACCAATCTGT,0.223
5,TACACCTCCACCGTGAACTCGG,-0.419
6,TTGTACTGCTGGTACCACTGGT,0.0135
7,TGTTGAACTTGAGACCTCCAGT,-0.589
8,TTGAGCAGCTTTTCCGTGCGGT,0.289
9,TTGTCCTTCATGAAGACGTTGC,-0.437
10,TTCTCGTGTGAGGTATGCCAGC,-1.1
11,TAGTCCTGCTTCTCTTTCCAGT,-0.999
12,TAAATTTACAACCCAAGTCCAC,-0.679
